From PubChem BioAssay (EPA / NIEHS)
The source made the active and inactive calls. Rule for the calls: active = hit-call score of the fitted dose curve at least 0.9, where 1 is the maximum; inactive = score below 0.9.

How the values were obtained:
Conditions in all cases: mRNA level, 48 h; actives raise or lower the signal
[1] = read-out: Interleukin 6 Receptor (IL6R), IL6R (gene 3570); assay: LTEA_HepaRG_IL6R: Life Technologies and Expression Analysis (LTEA) Assay for Interleukin 6 Receptor (IL6R) using HepaRG (AID 2283510)
Procedure, shortened: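 Concentration-response in human liver HepaRG cells: eight concentrations from 100 uM downward by half-logs, 48 h exposure, 0.5% DMSO vehicle. IL6R mRNA change measured by qRT-PCR and fitted in both directions relative to vehicle.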

[2] = read-out: Potassium channel subfamily K member 1 (KCNK1), KCNK1 (gene 3775); assay: LTEA_HepaRG_KCNK1: Life Technologies and Expression Analysis (LTEA) Assay for Potassium channel subfamily K member 1 (KCNK1) using HepaRG (AID 2283511)
Procedure, shortened: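 Differentiated HepaRG cells, 48 h exposure in serum-free induction medium with 0.5% DMSO; 8 concentrations, half-log from 100 uM, duplicate. KCNK1 mRNA by qRT-PCR, normalized to ACTB, GAPDH, POLR2A; bidirectional fit vs DMSO.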

[3] = read-out: JUN Transcription Factor, JUN (gene 3725); assay: LTEA_HepaRG_JUN: Life Technologies and Expression Analysis (LTEA) Assay for JUN Transcription Factor using HepaRG (AID 2283513)
Procedure, shortened: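 Human HepaRG liver cells receive test chemicals in 0.5% DMSO for 48 h across an eight-point range topping at 100 uM. Expression changes in JUN are scored in both directions against the DMSO vehicle.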

[4] = read-out: Lipase C (LIPC), LIPC (gene 3990); assay: LTEA_HepaRG_LIPC: Life Technologies and Expression Analysis (LTEA) Assay for Lipase C (LIPC) using HepaRG (AID 2283514)
Procedure, shortened: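 HepaRG cells, 48 h after plating, treated in duplicate for 48 h in serum-free induction medium over 8 half-log concentrations from 100 uM, 0.5% DMSO. LIPC mRNA by TaqMan qRT-PCR normalized to ACTB/GAPDH/POLR2A; bidirectional fit versus DMSO.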

[5] = read-out: Lipoprotein lipase (LPL), LPL (gene 4023); assay: LTEA_HepaRG_LPL: Life Technologies and Expression Analysis (LTEA) Assay for Lipoprotein lipase (LPL) using HepaRG (AID 2283515)
Procedure, shortened: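 Differentiated HepaRG cells, plated 48 h, then exposed 48 h in serum-free induction medium to 8 concentrations (top 100 uM, half-log steps) in 0.5% DMSO, duplicate. LPL mRNA measured by qRT-PCR, normalized to ACTB, GAPDH and POLR2A.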

[6] = read-out: MicroRNA 122 (MIR122), gene 406906; assay: LTEA_HepaRG_MIR122: Life Technologies and Expression Analysis (LTEA) Assay for MicroRNA 122 (MIR122) using HepaRG (AID 2283516); note: the transcript read is the microRNA miR-122
Procedure, shortened: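 HepaRG, 48 h exposure, 8-pt half-log from 100 uM, 0.5% DMSO; TaqMan qRT-PCR; bidirectional fit vs DMSO.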

[7] = read-out: matrix metalloproteinase-10 (MMP10), MMP10 (gene 4319); assay: LTEA_HepaRG_MMP10: Life Technologies and Expression Analysis (LTEA) Assay for matrix metalloproteinase-10 (MMP10) using HepaRG (AID 2283517)
Procedure, shortened: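 Differentiated HepaRG cells in serum-free induction medium exposed 48 h in duplicate to 8-point half-log series up to 100 uM in 0.5% DMSO. mRNA quantified by qRT-PCR, normalised to ACTB, GAPDH, POLR2A; bidirectional fit versus DMSO.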

MYC, MYC (gene 4609) = assay: LTEA_HepaRG_MYC: Life Technologies and Expression Analysis (LTEA) Assay for MYC using HepaRG (AID 2283518)
Procedure, shortened: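 Differentiated HepaRG cells exposed 48 h in serum-free induction medium to 8 concentrations (top 100 uM, half-log steps; 0.5% DMSO), duplicate. MYC mRNA measured by Fluidigm qRT-PCR, normalized to ACTB, GAPDH, POLR2A; bidirectional fit versus DMSO.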

[8] = read-out: matrix metalloproteinase-3 (MMP3), MMP3 (gene 4314); assay: LTEA_HepaRG_MMP3: Life Technologies and Expression Analysis (LTEA) Assay for matrix metalloproteinase-3 (MMP3) using HepaRG (AID 2283519)
Procedure, shortened: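 HepaRG cells (~100,000/well) in serum-free induction medium were dosed in duplicate for 48 h with an 8-point half-log series from 100 uM, 0.5% DMSO. MMP3 mRNA was quantified by Fluidigm TaqMan qRT-PCR, normalized to three housekeeping genes.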

[9] = read-out: Keratin 19 (KRT19), KRT19 (gene 3880); assay: LTEA_HepaRG_KRT19: Life Technologies and Expression Analysis (LTEA) Assay for Keratin 19 (KRT19) using HepaRG (AID 2283512)
Procedure, shortened: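 Differentiated HepaRG cells in serum-free induction medium, exposed 48 h in duplicate to 8 half-log concentrations up to 100 uM in 0.5% DMSO. KRT19 mRNA by qRT-PCR, normalized to ACTB, GAPDH, POLR2A; bidirectional fit vs DMSO.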

SMILES	outcome [1]	outcome [2]	outcome [3]	outcome [4]	outcome [5]	outcome [6]	outcome [7]	outcome (MYC, MYC (gene 4609))	outcome [8]	outcome [9]	AC50 [9]	AC50 [8]	AC50 [2]	AC50 [4]	AC50 [5]	AC50 [6]	AC50 [7]	AC50 (MYC, MYC (gene 4609))
CNC(=O)N(C)c1nnc(C(C)(C)C)s1	inactive	inactive	inactive	inactive	inactive	inactive	inactive	inactive	inactive	–	–	–	–	–	–	–	–	–
Nc1c(Cl)c(Cl)nc(C(=O)O)c1Cl	inactive	inactive	inactive	inactive	inactive	inactive	inactive	inactive	inactive	inactive	–	–	–	–	–	–	–	–
CCCCOCN(C(=O)CCl)c1c(CC)cccc1CC	inactive	inactive	inactive	inactive	inactive	inactive	inactive	inactive	inactive	inactive	–	–	–	–	–	–	–	–
CS(=O)(=O)c1ccc(C(=O)C2C(=O)CCCC2=O)c([N+](=O)[O-])c1	inactive	inactive	inactive	inactive	inactive	inactive	inactive	inactive	inactive	inactive	–	–	–	–	–	–	–	–
N#Cc1c(Cl)cccc1Cl	inactive	inactive	inactive	inactive	inactive	inactive	inactive	inactive	inactive	inactive	–	–	–	–	–	–	–	–
O=c1n(Cl)c(=O)n(Cl)c(=O)n1Cl	inactive	inactive	inactive	inactive	inactive	inactive	inactive	inactive	inactive	inactive	–	–	–	–	–	–	–	–
Nc1cnn(-c2ccccc2)c(=O)c1Cl	inactive	inactive	inactive	inactive	inactive	inactive	inactive	inactive	inactive	inactive	–	–	–	–	–	–	–	–
COP(=O)(OC)O/C(C)=C/C(=O)N(C)C	inactive	inactive	inactive	inactive	inactive	inactive	inactive	inactive	inactive	inactive	–	–	–	–	–	–	–	–
CCOc1nc(F)cc2nc(S(=O)(=O)Nc3c(Cl)cccc3Cl)nn12	inactive	inactive	inactive	inactive	inactive	inactive	inactive	inactive	–	–	9.92 µM (active)	50 µM (active)	–	–	–	–	–	–
Cc1ccc(N=CN(C)C=Nc2ccc(C)cc2C)c(C)c1	inactive	inactive	inactive	inactive	inactive	inactive	inactive	inactive	inactive	inactive	–	–	–	–	–	–	–	–
COC(=O)NC(=S)Nc1ccccc1NC(=S)NC(=O)OC	inactive	inactive	inactive	inactive	inactive	inactive	inactive	inactive	inactive	inactive	–	–	–	–	–	–	–	–
CCCCC(O)(Cn1cncn1)c1ccc(Cl)cc1Cl (configuration not stated)	inactive	–	inactive	–	–	–	–	–	–	inactive	–	92.3 µM (active)	41.3 µM (active)	75.2 µM (active)	50 µM (active)	77 µM (active)	67.4 µM (active)	74.7 µM (active)
COC(=O)N(C(=O)N1CO[C@@]2(C(=O)OC)Cc3cc(Cl)ccc3C2=N1)c1ccc(OC(F)(F)F)cc1	–	inactive	inactive	–	–	–	inactive	inactive	inactive	–	16.9 µM (active)	–	–	40 µM (active)	2.97 µM (active)	40 µM (active)	–	–
C=CCOC(=O)C(C)(C)OC(=O)c1cc(-n2c(=O)cc(C(F)(F)F)n(C)c2=O)ccc1Cl	inactive	inactive	inactive	inactive	inactive	inactive	inactive	inactive	inactive	inactive	–	–	–	–	–	–	–	–
COCC(C)N(C(=O)CCl)c1c(C)csc1C (configuration not stated)	inactive	inactive	inactive	inactive	inactive	inactive	inactive	inactive	inactive	–	–	–	–	–	–	–	–	–
CC1(C)CCC(=Cc2ccc(Cl)cc2)C1(O)Cn1cncn1 (configuration not stated)	inactive	inactive	inactive	inactive	inactive	inactive	inactive	inactive	inactive	inactive	–	–	–	–	–	–	–	–
